The structures appear in SMILES notation. Records with an inconclusive call do not appear. Active and inactive are the calls of the source.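 How the source made its calls, unless noted: active means compounds whose cell count with miR-34 switched on is under 0.7 times the count with it off; inactive means the rest.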

Experiment [1] can be described thus: viability loss in pontine glioma line – cell-based, SU-DIPG-XIII, MIPE4.0, CellTiter-Glo, qHTS, dose response (AID 1347061; cut-off not given, nearly all actives have AC50 up to about 37 µM;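 further: cells exposed to compound for 48 hours before readout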). The note with it: CellTiter-Glo ATP luminescence.
Experiment [2] in a line: viability loss in pontine glioma line – cell-based, SU-DIPG-IV, MIPE4.0, CellTiter-Glo, qHTS, dose response (AID 1347063; cut-off not given, nearly all actives have AC50 up to about 30 µM;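 further: compound exposure lasted 48 hours before the viability readout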). The note with it: CellTiter-Glo ATP luminescence.
The nature of experiment [3]: viability loss in pontine glioma line – cell-based, SU-DIPG-XIII, MIPE5.0, CellTiter-Glo, qHTS, dose response (AID 1347064; cut-off not given, nearly all actives have AC50 up to about 23 µM). To be noted: CellTiter-Glo ATP luminescence. For orientation: ATP-based viability assays read luminescence as a measure of living cells.
Experiment [4] can be described thus: growth inhibition of DIPG cells – cell-based, MIPE4.0 library, CellTiter-Glo luminescence, qHTS (AID 1347066; cut-off not given, nearly all actives have AC50 up to about 30 µM;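 further: cells exposed to compound for 48 hours before readout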). The note with it: SU-DIPG-VI viability, CellTiter-Glo ATP luminescence.
Experiment [5] is described as follows: JHH-DIPG-1 glioma cell viability, MIPE5.0 library, CellTiter-Glo luminescence, qHTS (AID 1347067; cut-off not given, nearly all actives have AC50 up to about 26 µM;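 further: cells exposed to compound for 48 hours before readout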). To be noted: JHH-DIPG-1 glioma viability, CellTiter-Glo ATP luminescence.
A short description of experiment [6]: viability loss with induced miR-34 in A549 – imaging, A549 dox-inducible miR-34, nuclei and caspase counts, primary screen (AID 1347080). The note with it: A549 miR-34 inducible, Hoechst nuclei count, 48 h.
The nature of experiment [7]: MELAS cybrid and Rieske KO viability enhancers – cell-based, MELAS cybrids, Rieske KO mouse fibroblasts, CellTiter-Glo, primary screen (AID 1508586;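 active means mean z-score across replicates of 1.96 or higher in either the MELAS or the Rieske mutant cell line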;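 further: z relative to plate mean and SD of compound and empty wells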). The note with it: low glucose.
A short description of experiment [8]: viability loss in pontine glioma line – cell-based, SU-DIPG-XXV, MIPE5.0, CellTiter-Glo, qHTS, dose response (AID 1347065; cut-off not given, nearly all actives have AC50 up to about 26 µM;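 further: cells exposed to compound for 48 hours before ATP readout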). The note with it: CellTiter-Glo ATP luminescence.
Experiment [9] can be described thus: growth inhibition of DIPG cells – cell-based, MIPE5.0 library, qHTS (AID 1347068; cut-off not given, nearly all actives have IC50 up to about 30 µM). The note with it: SU-DIPG-XXV viability. (In general: qHTS replaces the single test concentration by a dilution series.)
Setting [10] is: stronger effect = lower value, cell number ratio, induced over uninduced.
The mark [11] stands for this setting: measured here: relative caspase fold change +Dox/-Dox.
Setting [12] is: measured here: total cells with miR-34 induction, stronger effect = lower value.
Setting [13] is: measured here: total cells without miR-34 induction.
Setting [14] is: MELAS cybrid survival, CellTiter-Glo 48 h, stronger effect = higher value.
Setting [15] is: Rieske KO mouse fibroblast survival, CellTiter-Glo 72 h.

As to `CCN(CC)C(=O)c1ccc(C2=CC3(CCNCC3)Oc3cccc(O)c32)cc1`, the molecule was classed as inactive in [1], in experiment [2], in experiment [3], in experiment [4] and in [5]. Moreover, the results for the fold change in experiment [6] (setting [10]) and in experiment [6] (setting [11]) were 0.925 (inactive) and 0.955, respectively. For the same molecule, the cell count in experiment [6] (setting [12]) is 8090; in experiment [6] (setting [13]), 8740. The z-score in experiment [7] (setting [14]) is -0.509 (inactive); in experiment [7] (setting [15]) it was 0.582.

On to `CCCCC/C=C\C/C=C\C/C=C\C/C=C\CCCC(=O)Nc1ccc(O)cc1C`, for which the fold change in experiment [6] (setting [10]) is 1.03 (inactive); in experiment [6] (setting [11]), 0.979. Further, the cell count in experiment [6] (setting [12]) came to 6030; in [6] (setting [13]), 5870.

In the case of `CCCCC/C=C\C/C=C\C/C=C\C/C=C\CCCC(=O)N(C)C`, the fold change was 0.925 (inactive) in experiment [6] (setting [10]) and 1.14 in [6] (setting [11]). Moreover, the values for the cell count in [6] (setting [12]) and in experiment [6] (setting [13]) were 5340 and 5780, respectively.

Regarding `CC(C)(NC(=O)O[C@@H]1CN2CCC1CC2)c1csc(-c2ccc(F)cc2)n1`, the outcome in experiment [3], in experiment [8], in experiment [5] and in experiment [9] was inactive.

Turning to `CCCCCCC(=O)O[C@H]1CC[C@H]2[C@@H]3CC(=O)C4=CC(=O)CC[C@]4(C)[C@H]3CC[C@]12C`, the fold change is 0.899 (inactive) in experiment [6] (stronger effect = lower value) and 0.574 in experiment [6] (setting [11]). Besides, the figures for the cell count in [6] (setting [12]) and in experiment [6] (setting [13]) were 5250 and 5830, respectively.

On to `CCCC[C@@H](C)C(OC(=O)C[C@@H](CC(=O)O)C(=O)O)C(C[C@@H](C)C[C@H](O)CCCC[C@@H](O)C[C@H](O)[C@H](C)N)OC(=O)C[C@@H](CC(=O)O)C(=O)O` (stereo not given in full), for which the figures for the fold change in experiment [6] (setting [10]) and in experiment [6] (setting [11]) were 0.933 (inactive) and 0.809, respectively. The values for the cell count in [6] (setting [12]) and in [6] (setting [13]) were 5390 and 5780, respectively.

Take `CCNC(=O)CC1N=C(c2ccc(Cl)cc2)c2cc(OC)ccc2-n2c(C)nnc21` (stereo not given): in [2], the half-maximal activity concentration (AC50) (in general, the concentration at which the activity in the assay is half-maximal) was 16.6 µM (active). Further, the molecule was classed as inactive in experiment [3], in experiment [8], in experiment [5] and in experiment [9]. Besides, the fold change in experiment [6] (setting [10]) is 0.886 (inactive); in experiment [6] (setting [11]), 0.522. In addition, the cell count was found to be 5810 in experiment [6] (setting [12]) and 6550 in experiment [6] (setting [13]). In addition, the z-score was 0.755 (inactive) in experiment [7] (setting [14]) and -2.99 in [7] (setting [15]).

Consider `CC1(C)C(=O)N(c2ccc(C#N)c(C(F)(F)F)c2)C(=S)N1Cc1ccc(-c2cn[nH]n2)cc1`, for which, in experiment [9], the outcome was inactive.

`C[N+]1(C)[C@@H]2CC(OC(=O)C(CO)c3ccccc3)C[C@H]1[C@@H]1O[C@@H]12` (stereo not given in full): the fold change was 0.929 (inactive) in experiment [6] (stronger effect = lower value) and 1.43 in [6] (setting [11]). The cell count in [6] (setting [12]) was determined as 8500; in experiment [6] (setting [13]), 9160.

Turning to `O=C(CCC/C=C\C[C@@H]1[C@@H](/C=C/[C@@H](O)COc2cccc(C(F)(F)F)c2)[C@H](O)C[C@@H]1O)NC(CO)CO`, the fold change is 0.98 (inactive) in experiment [6] (stronger effect = lower value) and 0.862 in experiment [6] (setting [11]). For the same molecule, the cell count worked out at 5260 in [6] (setting [12]) and 5370 in experiment [6] (setting [13]).

In the case of `CCNC(=O)[C@H]1O[C@@H](n2cnc3c(N)ncnc32)[C@@H](O)C1O` (stereo not given in full), the fold change in experiment [6] (setting [10]) was 0.967 (inactive); in experiment [6] (setting [11]), 0.965. Moreover, the cell count turned out to be 6150 in [6] (setting [12]) and 6360 in [6] (setting [13]).

These data come from PubChem BioAssay.
